Measured values from PubChem BioAssay.

These molecules were tested against Concanavalin-A (Canavalia ensiformis) (UniProt P02866) (assay: compounds binding concanavalin A lectin – biochemical, small-molecule microarray, Alexa647 label, 635 nm, artefact control for SMM control protein annotation, primary screen (AID 1127;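 note: z combines 667 nm emission intensity with signal-to-noise across three replicate slides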)). Settings: ConA-A647 binding fluorescence, higher = more signal.
Chain of Concanavalin-A (Canavalia ensiformis) (P02866 whole entry, looked up): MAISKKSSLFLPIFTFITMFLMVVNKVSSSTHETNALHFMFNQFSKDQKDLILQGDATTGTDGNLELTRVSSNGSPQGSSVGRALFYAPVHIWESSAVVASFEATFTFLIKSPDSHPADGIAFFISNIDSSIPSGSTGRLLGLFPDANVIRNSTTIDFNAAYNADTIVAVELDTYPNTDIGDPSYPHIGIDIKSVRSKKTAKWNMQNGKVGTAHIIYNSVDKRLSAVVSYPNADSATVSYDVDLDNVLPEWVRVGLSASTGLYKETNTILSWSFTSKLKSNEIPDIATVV

SMILES | composite z-score
COCCOC(=O)N1C(=O)[C@@]2(c3ccccc31)[C@H](c1ccc(O)cc1)N1[C@H](c3ccccc3)[C@H](c3ccccc3)OC(=O)[C@H]1[C@@H]2C(=O)Nc1nc2ccccc2s1 | 1.2
NC(=O)NCC#Cc1ccc2c(c1)[C@]1(C(=O)N2)[C@H](C(=O)Nc2nc3ccccc3s2)[C@H]2C(=O)O[C@H](c3ccccc3)[C@H](c3ccccc3)N2[C@@H]1c1ccccc1OCCO | 1.08
COCCOC(=O)N1C(=O)[C@@]2(c3ccccc31)[C@H](c1ccccc1OCCO)N1[C@H](c3ccccc3)[C@H](c3ccccc3)OC(=O)[C@H]1[C@@H]2C(=O)N1CCN(c2ncccn2)CC1 | 1.11
COC(=O)[C@@]1(Cc2ccc(F)cc2)[C@H]2c3cc(C(=O)N4CCCC4)n(CCCNc4ncc(C(F)(F)F)cc4Cl)c3C[C@H]2CN1C(=O)c1ccccc1 | 0.625
CC(C)C[C@@H]1NC(=O)[C@@H]2C[C@H](C(=O)NCc3ccc(F)cc3)[C@H](c3cccc(OCCO)c3)N2C1=O | 0.902
C=CCC(OC(C)=O)[C@@H]1[C@@H](N(Cc2cc3ccccc3o2)C(=O)c2cccc3ccccc23)c2cc(OCCCO)ccc2N1C(=O)c1ccc(-c2ccccc2)cc1 (stereo partly specified) | -0.505
C#C[C@H](O[Si](C#Cc1ccc(Oc2ccccc2)cc1)(C(C)C)C(C)C)c1ccccc1 | 0.971
O=C1N[C@@H](Cc2ccccc2)C(=O)N2[C@@H]1C[C@@H](C(=O)O)[C@H]2c1cccc(OCCO)c1 | 0.311
COCCCNC(=O)[C@@]1(C)c2ccccc2C(=O)N(C(C)C)[C@H]1c1ccc(CO)cc1 | 0.67
C=CCN1C(=O)[C@@]2(Cc3ccccc31)N=C(c1ccc(OCCCO)cc1)O[C@H]2c1ccccc1 | 1.17
CN(C)CCCCCCNC(=O)[C@H]1C[C@H]2C(=O)N[C@@H](CCCCN)C(=O)N2[C@H]1c1cccc(OCCO)c1 | 1.25
COc1cc2c(cc1OC)CN(C(=O)[C@H]1[C@@H]3C(=O)O[C@@H](c4ccccc4)[C@@H](c4ccccc4)N3[C@@H](c3ccc(O)cc3)[C@]13C(=O)Nc1ccccc13)CC2 | 0.777
C=CC1(C(=O)OC)CC=C(C(=O)OC)CC1 (stereo unspecified) | 0.339
CCCC=C(CCC)[C@@H](NC(=O)c1cccs1)c1ccc(C(F)(F)F)cc1 | 0.79
C=CCNC(=O)[C@@H]1[C@H]2C(=O)O[C@H](c3ccccc3)[C@H](c3ccccc3)N2[C@H](c2ccccc2OCCO)[C@@]12C(=O)N(C(=O)OCCOC)c1ccccc12 | 1.16
COC(=O)C[C@H]1O[C@]2(C(=O)N(C)c3ccccc32)[C@@H](C)[C@@H]1[Si](C)(C)F | 0.596
C=CCOC(=O)[C@@H]1[C@H]2C(=O)O[C@H](c3ccccc3)[C@H](c3ccccc3)N2[C@H](c2ccc(OCCOC(=O)[C@@H]3C[C@@H]4C(=O)NCC(=O)N4[C@@H]3c3ccc(O)cc3)cc2)[C@@]12C(=O)Nc1ccc(I)cc12 | 1.19
COc1ccc(CCNC(=O)[C@@]2(C)c3ccccc3C(=O)N(C(C)C)[C@H]2c2ccc(CO)cc2)cc1 | 0.613
C=C(CC1([C@@H](NP(=O)(c2ccccc2)c2ccccc2)[C@H]2C[C@@H]2CCCC)CC1)c1ccccc1 | 0.546
COC(=O)[C@H](Cc1ccccc1)N1CC2=C[C@@H](C3CC3)n3c(=O)n(C)c(=O)n3[C@H]2[C@@H]1[C@@H](O)Cc1ccccc1 | 0.658
C=C(/C(=C/C[C@H](OC(C)=O)c1ccc(CO)o1)c1cc(C(=O)OC)ccc1OC)C(C)C | -0.237
[N-]=[N+]=Nc1ccccc1[C@H]1OC(c2ccc(OCCCO)cc2)=N[C@@]1(CCS(=O)(=O)c1ccccc1)C(N)=O | 0.868
COc1cc2c(cc1OC)CN(C(=O)[C@@H]1[C@H]3C(=O)O[C@H](c4ccccc4)[C@H](c4ccccc4)N3[C@H](c3ccccc3OCCO)[C@@]13C(=O)Nc1ccc(C#CCCO)cc13)CC2 | 1.14
C[N+](C)(C)CCCCNC(=O)[C@@H]1C[C@@H]2C(=O)N[C@@H](Cc3ccccc3)C(=O)N2[C@@H]1c1cccc(OCCO)c1 | -0.504
COCCOC(=O)N1C(=O)[C@@]2(c3cc(C#CCC(C(=O)OC)C(=O)OC)ccc31)[C@H](C(=O)Nc1nc3ccccc3s1)[C@H]1C(=O)O[C@H](c3ccccc3)[C@H](c3ccccc3)N1[C@@H]2c1ccccc1OCCO | 1.19
CCC[C@@H]1C[C@@]1(CCC)[C@@H](NS(=O)(=O)c1cccc2cccnc12)c1ccc(Cl)cc1 | 0.492
